# Source: article PMC7862700, “An all-to-all approach to the identification of sequence-specific readers for epigenetic DNA modifications on cytosine”
# Legend:
# Test in all cases: DAPPL (digital affinity profiling via proximity ligation, sequencing); 10 mM Tris-HCl pH 7.5, 50 mM NaCl, 1 mM DTT, 4% glycerol, room temperature, 30 min; GST-TFs on glutathione beads, 16-mer random dsDNA library, 0.1% formaldehyde crosslink after washing; high values mean tight binding
# [1] = biological target: ETV5 (Homo sapiens, UniProt P41161 1-510); details: protein: recombinant; tags: N-terminal GST; dsDNA, one strand shown
# Procedure, shortened: (§1)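 Each value of binding signal is a hexamer's read frequency for a factor divided by the same hexamer's frequency in the tag-only sample. Barcoded, bead-captured GST fusions of human transcription factors made in yeast were pooled with that sample and incubated with 200 nmole of a random double-stranded 16-mer DNA library in Tris/NaCl/DTT/glycerol buffer at room temperature for 30 min. Washing, 0.1% formaldehyde crosslinking, proximity ligation, PCR and Illumina NextSeq500 sequencing followed.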
# [2] = biological target: HSF1 (Homo sapiens, UniProt Q00613 1-529); details: protein: recombinant; tags: N-terminal GST; chain copies: 3; dsDNA, one strand shown
# Procedure, shortened: as §1
# [3] = biological target: T1, SPIC (Homo sapiens, UniProt Q8N5J4 1-248); details: protein: recombinant; tags: N-terminal GST; dsDNA, one strand shown
# T1 sequence: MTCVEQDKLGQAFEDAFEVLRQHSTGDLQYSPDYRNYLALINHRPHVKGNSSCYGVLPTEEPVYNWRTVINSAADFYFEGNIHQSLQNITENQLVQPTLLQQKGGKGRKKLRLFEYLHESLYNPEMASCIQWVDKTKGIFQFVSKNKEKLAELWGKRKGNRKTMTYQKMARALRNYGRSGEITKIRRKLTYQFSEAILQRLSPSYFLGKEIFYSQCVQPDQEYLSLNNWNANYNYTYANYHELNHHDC
# Procedure, shortened: as §1
# [4] = biological target: ELF4 (Homo sapiens, UniProt Q99607 1-663); details: protein: recombinant; tags: N-terminal GST; dsDNA, one strand shown
# Procedure, shortened: as §1
# [5] = biological target: T2, ELK4 (Homo sapiens, UniProt P28324-2 1-405); details: protein: recombinant; tags: N-terminal GST; dsDNA, one strand shown
# T2 sequence: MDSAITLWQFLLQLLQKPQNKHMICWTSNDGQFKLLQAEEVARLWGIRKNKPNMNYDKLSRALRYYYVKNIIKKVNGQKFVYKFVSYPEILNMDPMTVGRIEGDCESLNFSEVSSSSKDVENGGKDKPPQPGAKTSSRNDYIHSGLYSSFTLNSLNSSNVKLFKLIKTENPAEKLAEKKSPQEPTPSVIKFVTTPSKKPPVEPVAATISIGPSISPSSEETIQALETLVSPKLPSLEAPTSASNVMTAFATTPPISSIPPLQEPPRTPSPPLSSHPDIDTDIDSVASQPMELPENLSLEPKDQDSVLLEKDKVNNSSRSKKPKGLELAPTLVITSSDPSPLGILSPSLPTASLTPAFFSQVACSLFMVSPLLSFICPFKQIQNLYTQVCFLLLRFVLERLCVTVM
# Procedure, shortened: as §1
# [6] = biological target: T3, ETV2 (Homo sapiens, UniProt O00321 1-342); details: protein: recombinant; tags: N-terminal GST; dsDNA, one strand shown
# T3 sequence: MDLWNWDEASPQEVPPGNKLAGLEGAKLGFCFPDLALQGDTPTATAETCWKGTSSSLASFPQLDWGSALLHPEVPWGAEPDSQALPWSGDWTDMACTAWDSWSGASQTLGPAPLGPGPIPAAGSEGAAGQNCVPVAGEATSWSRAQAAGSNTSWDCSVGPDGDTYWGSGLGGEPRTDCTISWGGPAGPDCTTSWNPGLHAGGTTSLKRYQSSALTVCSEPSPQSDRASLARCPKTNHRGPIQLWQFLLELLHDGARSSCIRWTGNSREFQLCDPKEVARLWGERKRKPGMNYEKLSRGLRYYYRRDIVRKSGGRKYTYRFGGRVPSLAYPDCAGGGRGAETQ
# Procedure, shortened: as §1
# [7] = biological target: T4, ELF3 (Homo sapiens, UniProt P78545 1-371); details: protein: recombinant; tags: N-terminal GST; dsDNA, one strand shown
# T4 sequence: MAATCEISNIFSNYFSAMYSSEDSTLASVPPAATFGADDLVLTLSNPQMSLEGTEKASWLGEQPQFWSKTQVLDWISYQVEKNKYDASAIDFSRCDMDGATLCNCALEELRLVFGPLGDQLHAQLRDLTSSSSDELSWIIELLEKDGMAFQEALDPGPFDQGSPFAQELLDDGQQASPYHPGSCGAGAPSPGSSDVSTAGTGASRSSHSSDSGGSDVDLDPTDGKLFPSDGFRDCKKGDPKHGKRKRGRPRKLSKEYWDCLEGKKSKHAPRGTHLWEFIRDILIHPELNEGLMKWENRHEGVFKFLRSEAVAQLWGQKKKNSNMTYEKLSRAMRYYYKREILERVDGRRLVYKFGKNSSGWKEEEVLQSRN
# Procedure, shortened: as §1
# [8] = biological target: CRX (Homo sapiens, UniProt O43186 1-299); details: protein: recombinant; tags: N-terminal GST; dsDNA, one strand shown
# Procedure, shortened: as §1
# [9] = biological target: ETV1 (Homo sapiens, UniProt P50549 1-477); details: protein: recombinant; tags: N-terminal GST; dsDNA, one strand shown
# Procedure, shortened: as §1
# [10] = biological target: T5, ERF (Homo sapiens, UniProt P50548 1-548); details: protein: recombinant; tags: N-terminal GST; dsDNA, one strand shown
# T5 sequence: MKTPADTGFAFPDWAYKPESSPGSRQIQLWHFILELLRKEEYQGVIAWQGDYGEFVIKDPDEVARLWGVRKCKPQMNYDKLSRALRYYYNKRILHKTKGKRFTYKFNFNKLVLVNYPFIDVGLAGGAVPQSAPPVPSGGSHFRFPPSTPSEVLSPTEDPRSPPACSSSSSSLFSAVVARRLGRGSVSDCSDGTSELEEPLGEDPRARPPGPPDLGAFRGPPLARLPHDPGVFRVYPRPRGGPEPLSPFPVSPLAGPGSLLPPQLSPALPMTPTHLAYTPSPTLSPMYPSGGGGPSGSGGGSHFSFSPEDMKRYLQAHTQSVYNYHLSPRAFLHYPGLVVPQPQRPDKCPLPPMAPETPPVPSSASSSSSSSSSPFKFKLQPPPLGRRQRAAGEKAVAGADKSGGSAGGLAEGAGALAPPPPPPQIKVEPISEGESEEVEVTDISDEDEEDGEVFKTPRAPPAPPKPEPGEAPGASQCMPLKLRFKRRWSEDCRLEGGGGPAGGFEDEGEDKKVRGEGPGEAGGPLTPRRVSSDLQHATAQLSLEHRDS
# Procedure, shortened: as §1
# [11] = biological target: T6, ETV3L (Homo sapiens, UniProt Q6ZN32 1-361); details: protein: recombinant; tags: N-terminal GST; dsDNA, one strand shown
# T6 sequence: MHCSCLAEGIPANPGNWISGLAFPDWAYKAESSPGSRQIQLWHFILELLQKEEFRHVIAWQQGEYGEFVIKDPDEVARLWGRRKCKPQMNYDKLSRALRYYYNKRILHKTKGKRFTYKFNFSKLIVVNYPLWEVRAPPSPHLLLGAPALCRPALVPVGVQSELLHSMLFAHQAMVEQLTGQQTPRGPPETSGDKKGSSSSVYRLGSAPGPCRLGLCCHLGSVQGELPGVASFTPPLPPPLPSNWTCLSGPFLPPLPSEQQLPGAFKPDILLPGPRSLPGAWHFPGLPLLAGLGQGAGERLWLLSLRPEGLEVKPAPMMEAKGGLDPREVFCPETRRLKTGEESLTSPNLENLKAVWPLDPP
# Procedure, shortened: as §1
# [12] = biological target: T7, ETS2 (Homo sapiens, UniProt P15036 1-469); details: protein: recombinant; tags: N-terminal GST; dsDNA, one strand shown
# T7 sequence: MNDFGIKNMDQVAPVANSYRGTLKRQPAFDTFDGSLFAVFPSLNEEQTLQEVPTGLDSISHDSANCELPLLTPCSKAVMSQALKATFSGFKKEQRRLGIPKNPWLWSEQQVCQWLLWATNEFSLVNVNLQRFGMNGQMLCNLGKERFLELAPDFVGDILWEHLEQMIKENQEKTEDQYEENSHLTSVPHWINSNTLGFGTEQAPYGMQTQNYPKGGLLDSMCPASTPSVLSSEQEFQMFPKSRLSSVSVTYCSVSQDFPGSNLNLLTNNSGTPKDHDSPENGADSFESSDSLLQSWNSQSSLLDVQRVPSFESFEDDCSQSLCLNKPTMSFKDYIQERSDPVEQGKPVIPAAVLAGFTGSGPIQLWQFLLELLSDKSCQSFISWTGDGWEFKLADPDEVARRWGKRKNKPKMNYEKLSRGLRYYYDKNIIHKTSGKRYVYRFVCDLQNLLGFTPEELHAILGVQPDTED
# Procedure, shortened: as §1
# [13] = biological target: T8, SPDEF (Homo sapiens, UniProt O95238 1-335); details: protein: recombinant; tags: N-terminal GST; dsDNA, one strand shown
# T8 sequence: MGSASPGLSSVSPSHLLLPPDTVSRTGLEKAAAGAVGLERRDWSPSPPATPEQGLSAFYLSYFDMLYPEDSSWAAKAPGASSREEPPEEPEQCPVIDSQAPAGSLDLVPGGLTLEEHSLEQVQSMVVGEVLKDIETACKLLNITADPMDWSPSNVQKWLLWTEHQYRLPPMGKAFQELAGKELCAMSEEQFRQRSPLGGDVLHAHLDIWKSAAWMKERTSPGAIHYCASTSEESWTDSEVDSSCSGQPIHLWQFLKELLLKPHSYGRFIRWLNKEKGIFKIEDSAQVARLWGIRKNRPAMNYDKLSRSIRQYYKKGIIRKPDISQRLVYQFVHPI
# Procedure, shortened: as §1
# [14] = biological target: T9, ETV7 (Homo sapiens, UniProt Q9Y603 1-341); details: protein: recombinant; tags: N-terminal GST; dsDNA, one strand shown
# T9 sequence: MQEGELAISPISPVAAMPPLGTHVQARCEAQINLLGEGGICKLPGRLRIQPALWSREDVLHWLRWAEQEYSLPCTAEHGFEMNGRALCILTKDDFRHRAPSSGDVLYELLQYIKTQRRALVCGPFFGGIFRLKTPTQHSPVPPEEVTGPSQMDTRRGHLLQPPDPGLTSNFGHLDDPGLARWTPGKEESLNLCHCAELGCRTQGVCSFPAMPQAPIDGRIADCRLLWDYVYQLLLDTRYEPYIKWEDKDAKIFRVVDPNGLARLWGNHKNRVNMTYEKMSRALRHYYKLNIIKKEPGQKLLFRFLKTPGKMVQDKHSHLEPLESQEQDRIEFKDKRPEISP
# Procedure, shortened: as §1
# [15] = biological target: T10, ELF5 (Homo sapiens, UniProt Q9UKW6-2 1-255); details: protein: recombinant; tags: N-terminal GST; dsDNA, one strand shown
# T10 sequence: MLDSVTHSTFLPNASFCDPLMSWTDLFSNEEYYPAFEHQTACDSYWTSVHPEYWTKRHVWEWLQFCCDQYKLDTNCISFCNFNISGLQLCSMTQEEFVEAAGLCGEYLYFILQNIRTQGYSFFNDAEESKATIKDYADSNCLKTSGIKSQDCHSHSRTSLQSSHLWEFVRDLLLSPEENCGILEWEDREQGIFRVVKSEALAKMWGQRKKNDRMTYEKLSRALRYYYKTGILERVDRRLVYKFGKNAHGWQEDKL
# Procedure, shortened: as §1
# [16] = biological target: T11, ETV3 (Homo sapiens, UniProt P41162-2 1-143); details: protein: recombinant; tags: N-terminal GST; dsDNA, one strand shown
# T11 sequence: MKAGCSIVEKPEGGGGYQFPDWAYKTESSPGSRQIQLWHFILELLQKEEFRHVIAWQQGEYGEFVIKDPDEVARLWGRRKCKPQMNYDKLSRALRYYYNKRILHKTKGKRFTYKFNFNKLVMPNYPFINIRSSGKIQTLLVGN
# Procedure, shortened: as §1
# [17] = biological target: ETV6 (Homo sapiens, UniProt P41212 1-452); details: protein: recombinant; tags: N-terminal GST; dsDNA, one strand shown
# Procedure, shortened: as §1
# Sequence of CRX (O43186 whole entry): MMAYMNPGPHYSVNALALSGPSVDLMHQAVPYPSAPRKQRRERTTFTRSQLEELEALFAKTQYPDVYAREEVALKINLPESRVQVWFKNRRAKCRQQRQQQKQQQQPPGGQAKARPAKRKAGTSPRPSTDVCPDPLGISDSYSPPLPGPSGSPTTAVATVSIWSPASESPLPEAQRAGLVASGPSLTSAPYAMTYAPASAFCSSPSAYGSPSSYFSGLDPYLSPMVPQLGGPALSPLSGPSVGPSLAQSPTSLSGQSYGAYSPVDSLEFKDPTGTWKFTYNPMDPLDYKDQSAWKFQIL
# Sequence of ETV1 (P50549 whole entry): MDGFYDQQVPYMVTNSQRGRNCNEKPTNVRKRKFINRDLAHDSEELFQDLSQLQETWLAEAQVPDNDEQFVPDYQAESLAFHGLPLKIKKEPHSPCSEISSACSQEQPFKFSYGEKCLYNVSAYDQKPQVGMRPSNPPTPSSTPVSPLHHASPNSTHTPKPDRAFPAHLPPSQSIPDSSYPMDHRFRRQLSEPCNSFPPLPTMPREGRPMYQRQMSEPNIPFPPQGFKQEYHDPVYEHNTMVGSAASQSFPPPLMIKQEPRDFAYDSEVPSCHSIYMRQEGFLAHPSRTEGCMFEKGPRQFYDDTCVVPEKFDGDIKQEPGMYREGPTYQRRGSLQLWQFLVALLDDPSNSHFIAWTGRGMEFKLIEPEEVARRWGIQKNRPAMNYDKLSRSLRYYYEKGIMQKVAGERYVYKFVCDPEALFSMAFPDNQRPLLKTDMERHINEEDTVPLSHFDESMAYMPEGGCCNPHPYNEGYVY
# Sequence of HSF1 (Q00613 whole entry): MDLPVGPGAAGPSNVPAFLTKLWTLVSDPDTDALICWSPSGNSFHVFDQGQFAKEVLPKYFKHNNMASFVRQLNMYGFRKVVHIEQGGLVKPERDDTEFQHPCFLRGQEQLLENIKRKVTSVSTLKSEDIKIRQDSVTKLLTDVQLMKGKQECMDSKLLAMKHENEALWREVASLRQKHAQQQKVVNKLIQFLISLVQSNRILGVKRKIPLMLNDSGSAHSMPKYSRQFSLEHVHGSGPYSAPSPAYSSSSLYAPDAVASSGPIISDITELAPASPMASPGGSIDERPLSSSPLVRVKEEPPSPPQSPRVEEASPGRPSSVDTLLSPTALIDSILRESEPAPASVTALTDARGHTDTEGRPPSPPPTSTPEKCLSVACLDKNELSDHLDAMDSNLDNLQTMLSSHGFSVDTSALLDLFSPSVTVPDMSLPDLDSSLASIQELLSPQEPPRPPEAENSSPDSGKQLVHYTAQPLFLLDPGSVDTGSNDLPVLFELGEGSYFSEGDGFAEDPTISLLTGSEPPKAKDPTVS
# Sequence of ETV5 (P41161 whole entry, the tested form may be a part): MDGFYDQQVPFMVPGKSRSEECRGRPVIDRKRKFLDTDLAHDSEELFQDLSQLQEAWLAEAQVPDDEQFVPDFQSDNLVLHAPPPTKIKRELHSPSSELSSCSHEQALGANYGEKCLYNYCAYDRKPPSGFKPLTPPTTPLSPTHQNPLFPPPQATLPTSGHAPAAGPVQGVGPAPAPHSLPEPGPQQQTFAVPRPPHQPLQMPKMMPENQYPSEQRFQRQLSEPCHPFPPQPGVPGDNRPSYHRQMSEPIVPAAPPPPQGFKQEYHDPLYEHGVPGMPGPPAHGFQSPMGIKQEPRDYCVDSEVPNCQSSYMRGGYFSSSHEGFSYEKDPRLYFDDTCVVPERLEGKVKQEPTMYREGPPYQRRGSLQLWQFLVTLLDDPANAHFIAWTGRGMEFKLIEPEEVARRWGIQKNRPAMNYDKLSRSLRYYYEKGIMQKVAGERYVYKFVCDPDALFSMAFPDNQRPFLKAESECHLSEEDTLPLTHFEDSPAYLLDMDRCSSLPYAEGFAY
# Sequence of ETV6 (P41212 whole entry): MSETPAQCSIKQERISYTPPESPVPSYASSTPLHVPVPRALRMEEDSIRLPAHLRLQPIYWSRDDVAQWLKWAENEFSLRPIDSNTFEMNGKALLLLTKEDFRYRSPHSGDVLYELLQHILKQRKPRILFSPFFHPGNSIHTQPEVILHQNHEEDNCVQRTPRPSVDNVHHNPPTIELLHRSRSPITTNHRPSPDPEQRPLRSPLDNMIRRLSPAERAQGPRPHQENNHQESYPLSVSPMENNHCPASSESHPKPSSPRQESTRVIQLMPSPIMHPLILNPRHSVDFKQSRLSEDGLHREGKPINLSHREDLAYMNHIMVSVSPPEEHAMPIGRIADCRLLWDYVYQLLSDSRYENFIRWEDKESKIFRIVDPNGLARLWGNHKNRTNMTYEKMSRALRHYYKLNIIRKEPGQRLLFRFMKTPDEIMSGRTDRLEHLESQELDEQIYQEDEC
# Sequence of ELF4 (Q99607 whole entry): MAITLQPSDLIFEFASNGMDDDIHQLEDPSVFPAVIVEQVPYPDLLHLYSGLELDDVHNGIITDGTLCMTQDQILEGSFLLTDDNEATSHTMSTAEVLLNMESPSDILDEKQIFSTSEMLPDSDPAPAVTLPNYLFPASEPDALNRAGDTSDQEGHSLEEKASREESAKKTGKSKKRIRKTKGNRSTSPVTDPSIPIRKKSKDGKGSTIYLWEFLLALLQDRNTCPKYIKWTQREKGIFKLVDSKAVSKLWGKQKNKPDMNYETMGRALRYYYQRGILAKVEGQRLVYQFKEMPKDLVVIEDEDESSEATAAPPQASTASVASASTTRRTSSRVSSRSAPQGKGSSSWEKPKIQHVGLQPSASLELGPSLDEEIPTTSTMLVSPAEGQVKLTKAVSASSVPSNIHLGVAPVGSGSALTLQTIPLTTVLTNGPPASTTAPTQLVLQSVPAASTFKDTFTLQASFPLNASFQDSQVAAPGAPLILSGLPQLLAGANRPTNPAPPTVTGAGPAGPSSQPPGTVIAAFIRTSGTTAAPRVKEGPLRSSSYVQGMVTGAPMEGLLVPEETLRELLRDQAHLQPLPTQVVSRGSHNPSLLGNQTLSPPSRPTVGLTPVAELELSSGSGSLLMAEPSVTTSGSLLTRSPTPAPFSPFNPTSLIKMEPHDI
sequence,measurement,setting,value
CTATTA,binding signal,[1],"1.14 fold enrichment (6-mer frequency, TF over GST control)"
same,binding signal,[2],"1.3 fold enrichment (6-mer frequency, TF over GST control)"
same,binding signal,[3],"1.07 fold enrichment (6-mer frequency, TF over GST control)"
same,binding signal,[4],"1.14 fold enrichment (6-mer frequency, TF over GST control)"
same,binding signal,[5],"1.09 fold enrichment (6-mer frequency, TF over GST control)"
same,binding signal,[6],"1.13 fold enrichment (6-mer frequency, TF over GST control)"
same,binding signal,[7],"1.03 fold enrichment (6-mer frequency, TF over GST control)"
same,binding signal,[8],"1.76 fold enrichment (6-mer frequency, TF over GST control)"
same,binding signal,[9],"1.14 fold enrichment (6-mer frequency, TF over GST control)"
same,binding signal,[10],"1.08 fold enrichment (6-mer frequency, TF over GST control)"
same,binding signal,[11],"1.11 fold enrichment (6-mer frequency, TF over GST control)"
same,binding signal,[12],"1.14 fold enrichment (6-mer frequency, TF over GST control)"
same,binding signal,[13],"1.07 fold enrichment (6-mer frequency, TF over GST control)"
same,binding signal,[14],"1.07 fold enrichment (6-mer frequency, TF over GST control)"
same,binding signal,[15],"1.1 fold enrichment (6-mer frequency, TF over GST control)"
same,binding signal,[16],"1.05 fold enrichment (6-mer frequency, TF over GST control)"
same,binding signal,[17],"1.14 fold enrichment (6-mer frequency, TF over GST control)"
